Measured values reported in the supplement of paper PMC11732987, “Enantioselective OTUD7B fragment discovery through chemoproteomics screening and high-throughput optimisation” (Communications Chemistry, 2025).
A number with no mark means an inactive call.

Columns and labels:
Experiment in all cases: log2 ratio of Biotin-Ahx-Ub-VS probe labelling (fragment/DMSO); higher = less target engagement (more negative = stronger competition), active = hit call of the paper (q ≤ 0.05, log2 ratio ≤ -1)
Conditions in all cases: compound concentration: 200 uM; treatment time: 3 h
OTUD6B = target: T1, OTUD6B (UniProt Q8N6M0)
T1 sequence (whole entry): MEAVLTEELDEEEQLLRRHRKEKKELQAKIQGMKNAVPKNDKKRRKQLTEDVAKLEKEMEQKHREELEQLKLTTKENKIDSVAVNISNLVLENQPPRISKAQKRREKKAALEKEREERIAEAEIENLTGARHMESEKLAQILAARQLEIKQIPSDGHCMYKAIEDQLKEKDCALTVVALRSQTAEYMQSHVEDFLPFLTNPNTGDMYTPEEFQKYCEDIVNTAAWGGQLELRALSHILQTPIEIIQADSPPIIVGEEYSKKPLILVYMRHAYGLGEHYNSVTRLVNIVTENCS
Method in brief: (§1)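 Global-median-normalised Spectronaut label-free quantities were compared by unpaired t-test, and values are average log2 ratios of fragment over vehicle. Only proteins with ≥2 unique peptides were used. HEK293T lysate (495 µg per sample) was treated in triplicate with fragment at 200 µM or vehicle for 3 h and then with Biotin-Ahx-Ub-VS at 0.5 µM final for 1 h. Labelled DUBs were then NeutrAvidin-enriched, digested with LysC and trypsin, and run by diaPASEF LC-MS/MS.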

OTUD7B = target: T2, OTUD7B (UniProt Q6GQQ9)
T2 sequence (whole entry): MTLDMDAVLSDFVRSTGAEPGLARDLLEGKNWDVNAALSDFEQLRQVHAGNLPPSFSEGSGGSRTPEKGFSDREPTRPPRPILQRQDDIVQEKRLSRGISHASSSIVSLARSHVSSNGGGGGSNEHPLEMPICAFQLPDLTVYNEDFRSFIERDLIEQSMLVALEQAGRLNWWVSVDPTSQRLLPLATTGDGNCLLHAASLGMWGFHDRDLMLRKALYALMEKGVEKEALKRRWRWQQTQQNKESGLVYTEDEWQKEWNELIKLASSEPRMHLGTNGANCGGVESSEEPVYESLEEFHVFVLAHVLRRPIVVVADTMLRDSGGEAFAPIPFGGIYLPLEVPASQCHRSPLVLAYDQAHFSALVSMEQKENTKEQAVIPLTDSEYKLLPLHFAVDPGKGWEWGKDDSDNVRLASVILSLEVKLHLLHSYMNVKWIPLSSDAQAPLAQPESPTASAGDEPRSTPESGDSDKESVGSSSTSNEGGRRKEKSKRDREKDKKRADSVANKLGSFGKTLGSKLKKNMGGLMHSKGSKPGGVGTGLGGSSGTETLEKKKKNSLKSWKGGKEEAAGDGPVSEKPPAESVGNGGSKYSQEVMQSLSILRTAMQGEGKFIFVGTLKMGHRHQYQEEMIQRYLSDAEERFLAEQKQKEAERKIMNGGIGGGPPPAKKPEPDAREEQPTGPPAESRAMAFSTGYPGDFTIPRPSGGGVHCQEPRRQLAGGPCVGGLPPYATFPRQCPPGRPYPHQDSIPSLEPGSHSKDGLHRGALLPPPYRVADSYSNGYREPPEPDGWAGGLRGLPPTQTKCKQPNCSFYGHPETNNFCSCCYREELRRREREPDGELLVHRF
Method in brief: as §1

PRPF8 = PRPF8 (UniProt Q6P2Q9)
Method in brief: as §1

PSMD7 = target: T3, PSMD7 (UniProt P51665)
T3 sequence (whole entry): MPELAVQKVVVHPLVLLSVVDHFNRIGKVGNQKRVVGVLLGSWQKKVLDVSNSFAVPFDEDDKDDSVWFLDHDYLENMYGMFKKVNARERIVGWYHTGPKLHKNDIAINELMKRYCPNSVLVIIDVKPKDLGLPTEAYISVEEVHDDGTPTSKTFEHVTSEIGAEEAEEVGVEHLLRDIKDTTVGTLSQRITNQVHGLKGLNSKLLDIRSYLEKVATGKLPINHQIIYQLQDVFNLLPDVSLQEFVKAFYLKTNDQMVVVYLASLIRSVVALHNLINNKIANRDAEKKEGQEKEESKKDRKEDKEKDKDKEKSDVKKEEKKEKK
Method in brief: as §1

UCHL1 = UCHL1 (UniProt P09936)
Method in brief: as §1

UCHL3 = target: T4, UCHL3 (UniProt P15374)
T4 sequence (whole entry): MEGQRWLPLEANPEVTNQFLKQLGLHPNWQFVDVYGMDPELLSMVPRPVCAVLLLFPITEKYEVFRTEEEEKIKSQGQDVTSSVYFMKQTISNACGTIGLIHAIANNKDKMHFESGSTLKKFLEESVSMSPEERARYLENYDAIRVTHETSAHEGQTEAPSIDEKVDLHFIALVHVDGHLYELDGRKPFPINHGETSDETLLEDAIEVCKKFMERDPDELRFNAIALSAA
Method in brief: as §1

UCHL5 = target: T5, UCHL5 (UniProt Q9Y5K5)
T5 sequence (whole entry): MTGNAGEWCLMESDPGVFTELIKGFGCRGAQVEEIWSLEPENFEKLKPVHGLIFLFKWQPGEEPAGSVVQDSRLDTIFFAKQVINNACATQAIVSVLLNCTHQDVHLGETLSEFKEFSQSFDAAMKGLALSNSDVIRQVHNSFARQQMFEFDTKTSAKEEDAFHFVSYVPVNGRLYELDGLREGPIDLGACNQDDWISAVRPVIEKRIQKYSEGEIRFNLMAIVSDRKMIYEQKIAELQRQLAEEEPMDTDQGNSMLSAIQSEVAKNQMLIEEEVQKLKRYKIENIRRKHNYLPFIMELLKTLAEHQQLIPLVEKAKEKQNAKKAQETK
Method in brief: as §1

USP10 = USP10 (UniProt Q14694)
Method in brief: as §1

USP15 = target: T6, USP15 (UniProt Q9Y4E8)
T6 sequence (whole entry): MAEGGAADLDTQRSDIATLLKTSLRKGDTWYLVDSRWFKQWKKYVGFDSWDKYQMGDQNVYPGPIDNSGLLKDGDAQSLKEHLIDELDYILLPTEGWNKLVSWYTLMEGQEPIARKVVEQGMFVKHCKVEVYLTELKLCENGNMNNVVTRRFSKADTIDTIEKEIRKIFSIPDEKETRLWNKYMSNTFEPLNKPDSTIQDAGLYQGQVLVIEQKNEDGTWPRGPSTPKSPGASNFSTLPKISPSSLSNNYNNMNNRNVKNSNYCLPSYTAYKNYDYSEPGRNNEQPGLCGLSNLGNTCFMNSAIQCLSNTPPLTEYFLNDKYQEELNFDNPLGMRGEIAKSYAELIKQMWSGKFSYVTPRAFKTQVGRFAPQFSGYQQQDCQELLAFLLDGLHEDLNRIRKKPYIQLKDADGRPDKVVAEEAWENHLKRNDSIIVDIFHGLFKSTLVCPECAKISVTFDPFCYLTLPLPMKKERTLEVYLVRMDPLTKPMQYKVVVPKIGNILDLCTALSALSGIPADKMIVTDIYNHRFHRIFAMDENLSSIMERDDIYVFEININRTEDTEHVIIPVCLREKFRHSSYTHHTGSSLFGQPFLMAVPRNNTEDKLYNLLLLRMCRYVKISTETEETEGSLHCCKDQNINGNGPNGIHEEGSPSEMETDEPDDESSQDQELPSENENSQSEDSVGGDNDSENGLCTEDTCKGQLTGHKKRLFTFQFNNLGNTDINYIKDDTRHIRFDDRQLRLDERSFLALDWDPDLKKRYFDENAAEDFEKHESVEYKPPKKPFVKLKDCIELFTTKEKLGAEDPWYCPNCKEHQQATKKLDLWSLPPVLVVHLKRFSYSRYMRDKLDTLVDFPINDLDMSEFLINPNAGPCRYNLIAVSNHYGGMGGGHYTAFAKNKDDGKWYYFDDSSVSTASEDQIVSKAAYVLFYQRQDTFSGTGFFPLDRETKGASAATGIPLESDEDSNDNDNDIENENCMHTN
Method in brief: as §1

USP16 = USP16 (UniProt Q9Y5T5)
Method in brief: as §1

Chain of USP10 (Q14694 whole entry): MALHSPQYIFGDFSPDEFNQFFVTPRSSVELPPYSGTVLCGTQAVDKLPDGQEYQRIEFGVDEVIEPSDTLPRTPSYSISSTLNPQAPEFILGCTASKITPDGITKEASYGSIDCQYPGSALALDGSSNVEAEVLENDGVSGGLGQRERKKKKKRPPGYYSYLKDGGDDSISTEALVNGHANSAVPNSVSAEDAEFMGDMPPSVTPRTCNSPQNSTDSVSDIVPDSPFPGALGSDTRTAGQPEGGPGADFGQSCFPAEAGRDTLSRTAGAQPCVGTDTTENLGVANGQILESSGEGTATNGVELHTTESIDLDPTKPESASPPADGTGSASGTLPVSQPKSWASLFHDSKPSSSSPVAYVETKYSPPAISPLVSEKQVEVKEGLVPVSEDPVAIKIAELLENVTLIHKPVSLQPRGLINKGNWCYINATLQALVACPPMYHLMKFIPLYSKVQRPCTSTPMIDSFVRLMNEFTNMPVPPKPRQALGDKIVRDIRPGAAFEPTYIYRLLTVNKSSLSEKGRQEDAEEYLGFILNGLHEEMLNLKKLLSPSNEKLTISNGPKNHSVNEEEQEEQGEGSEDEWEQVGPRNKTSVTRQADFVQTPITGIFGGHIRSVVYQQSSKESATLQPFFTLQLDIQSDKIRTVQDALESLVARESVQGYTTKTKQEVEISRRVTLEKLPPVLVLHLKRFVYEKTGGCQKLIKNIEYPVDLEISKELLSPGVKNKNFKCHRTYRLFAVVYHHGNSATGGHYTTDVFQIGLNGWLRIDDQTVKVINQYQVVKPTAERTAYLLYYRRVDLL
Chain of USP16 (Q9Y5T5 whole entry, looked up): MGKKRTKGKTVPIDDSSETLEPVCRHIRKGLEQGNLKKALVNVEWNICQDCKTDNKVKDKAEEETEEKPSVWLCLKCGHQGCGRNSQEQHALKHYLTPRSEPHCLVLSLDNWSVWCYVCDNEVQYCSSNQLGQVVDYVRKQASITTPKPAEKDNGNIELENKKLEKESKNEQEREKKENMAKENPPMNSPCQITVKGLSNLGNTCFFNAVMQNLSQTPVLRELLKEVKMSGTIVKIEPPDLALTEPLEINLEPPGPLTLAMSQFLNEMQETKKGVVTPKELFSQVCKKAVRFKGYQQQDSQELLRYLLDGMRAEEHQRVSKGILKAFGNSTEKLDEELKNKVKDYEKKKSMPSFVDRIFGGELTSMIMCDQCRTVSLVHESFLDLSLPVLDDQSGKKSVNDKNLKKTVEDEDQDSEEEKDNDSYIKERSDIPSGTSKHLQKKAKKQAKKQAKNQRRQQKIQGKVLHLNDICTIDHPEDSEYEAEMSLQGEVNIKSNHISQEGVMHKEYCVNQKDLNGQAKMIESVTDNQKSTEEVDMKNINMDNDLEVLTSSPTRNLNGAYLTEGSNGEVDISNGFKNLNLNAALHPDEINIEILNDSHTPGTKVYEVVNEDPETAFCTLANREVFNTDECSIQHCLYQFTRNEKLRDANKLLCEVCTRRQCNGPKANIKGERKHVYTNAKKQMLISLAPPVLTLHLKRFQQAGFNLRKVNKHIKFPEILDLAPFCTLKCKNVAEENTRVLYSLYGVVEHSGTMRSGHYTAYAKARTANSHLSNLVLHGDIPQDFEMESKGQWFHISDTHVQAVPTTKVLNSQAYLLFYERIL
Chain of UCHL1 (P09936 whole entry, looked up): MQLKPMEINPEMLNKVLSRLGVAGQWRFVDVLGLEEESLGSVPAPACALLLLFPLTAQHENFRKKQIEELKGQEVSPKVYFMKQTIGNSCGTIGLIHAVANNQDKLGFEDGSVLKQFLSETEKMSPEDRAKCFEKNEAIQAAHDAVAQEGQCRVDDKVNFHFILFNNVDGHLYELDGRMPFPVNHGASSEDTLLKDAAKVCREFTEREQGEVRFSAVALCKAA

CNC(=O)C1(NC(=O)CCl)CCCCC1
log2 ratio of Biotin-Ahx-Ub-VS probe labelling (OTUD6B): -0.206 | log2 ratio of Biotin-Ahx-Ub-VS probe labelling (OTUD7B): -0.687 | log2 ratio of Biotin-Ahx-Ub-VS probe labelling (PRPF8): -0.213 | log2 ratio of Biotin-Ahx-Ub-VS probe labelling (PSMD7): -0.128 | log2 ratio of Biotin-Ahx-Ub-VS probe labelling (UCHL1): -1.81 (active) | log2 ratio of Biotin-Ahx-Ub-VS probe labelling (UCHL3): 0.248 | log2 ratio of Biotin-Ahx-Ub-VS probe labelling (UCHL5): -0.358 | log2 ratio of Biotin-Ahx-Ub-VS probe labelling (USP10): -0.0869 | log2 ratio of Biotin-Ahx-Ub-VS probe labelling (USP15): 0.0503 | log2 ratio of Biotin-Ahx-Ub-VS probe labelling (USP16): 0.154
